# Data published in PubChem BioAssay (EPA / NIEHS).
# Records with an inconclusive call do not appear. Active and inactive are the calls of the source. How the source made its calls: active means hit-call score of the fitted dose curve at least 0.9, where 1 is the maximum; inconclusive means response in the unintended direction; inactive means score below 0.9.
# Target: Glucocorticoid receptor (Homo sapiens) (UniProt P04150)
# Assay: ATG_GR_TRANS: Attagene TRANS-FACTORIAL HepG2 Assay for human Glucocorticoid Receptor (GR) (AID 2282978);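 further: activators score as hits since higher reporter transcript over DMSO is fitted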
# Settings: HepG2 Attagene TRANS GR reporter, mRNA transcription
# Method: ATG_TRANS is a cell-based, multiplexed-readout assay that uses HepG2, a human liver cell line, with measurements taken at 24 hours after chemical dosing in a 24-well plate.ATG_GR_TRANS is one of 30 assay component(s) measured or calculated from the ATG_TRANS assay. It is designed to make measurements of mRNA induction, a form of inducible reporter, as detected with fluorescence intensity signals by Reverse transcription polymerase chain reaction (RT-PCR) and Capillary electrophoresis technology.Data from the assay component ATG_GR_TRANS was analyzed into 1 assay endpoint. This assay endpoint, ATG_GR_TRANS, was analyzed in the positive analysis fitting direction relative to DMSO as the negative control and baseline of activity. Using a type of inducible reporter, measures of mRNA for gain-of-signal activity can be used to understand the reporter gene at the transcription factor-level as they relate to the gene NR3C1. Furthermore, this assay endpoint can be referred to as a primary readout, because this assay has produced multiple assay endpoints where this one serves a reporter gene function. To generalize the intended target to other relatable targets, this assay endpoint is annotated to the nuclear receptor intended target family, where the subfamily is steroidal.
# Human liver HepG2 cells are transiently transfected with multiple reporter transcription units (MRTUs) in 6-well plates using FuGene 6 reagent (Roche; 3 ml FuGene/1 mg DNA). The MRTU constructs are regulated by a cis-regulating element (promoter). […] A major difference between the CIS and TRANS system is that in CIS activities of endogenous TFs are measured, whereas the TRANS assay evaluates changes in activities of exogenous, chimeric NR-Gal4 proteins. […] At the end of 24 hour incubation, total RNA was isolated using TriZol reagent (Invitrogen). The isolated RNA is then reverse-transcribed using oligo(dT) primer and Mo-MLV reverse transcriptase (Invitrogen) with DNAse I (Ambion) treatment for 30 min. The one-tenth of the produced cDNA was amplified by PCR using Taq DNA polymerase (Invitrogen) and two reporter sequence-specific primers. The PCR products were fluorescently labeled by primer extension with 6-arboxyfluorescein (6-FAM) 5'-labeled reporter sequence-specific primer (2 min at 95 C, 20 s at 68 C and 10 min at 72 C) and these products were digested with 5U of HpaI (New England Biolabs) for 2h at 37 C. The fragments were purified using Qiaquick PCR columns (Qiagen), analyzed on an ABI 3130xL genetic analyzer (Applied Biosystems) with peak positions identified by using a set of X-rhodamine (ROX)-labeled MapMarker1000 molecular weight standards (BioVentures). The raw capillary electrophoresis data was processed using Attagraph software (Attagene).
# Sequence of Glucocorticoid receptor (Homo sapiens) (P04150 whole entry, looked up): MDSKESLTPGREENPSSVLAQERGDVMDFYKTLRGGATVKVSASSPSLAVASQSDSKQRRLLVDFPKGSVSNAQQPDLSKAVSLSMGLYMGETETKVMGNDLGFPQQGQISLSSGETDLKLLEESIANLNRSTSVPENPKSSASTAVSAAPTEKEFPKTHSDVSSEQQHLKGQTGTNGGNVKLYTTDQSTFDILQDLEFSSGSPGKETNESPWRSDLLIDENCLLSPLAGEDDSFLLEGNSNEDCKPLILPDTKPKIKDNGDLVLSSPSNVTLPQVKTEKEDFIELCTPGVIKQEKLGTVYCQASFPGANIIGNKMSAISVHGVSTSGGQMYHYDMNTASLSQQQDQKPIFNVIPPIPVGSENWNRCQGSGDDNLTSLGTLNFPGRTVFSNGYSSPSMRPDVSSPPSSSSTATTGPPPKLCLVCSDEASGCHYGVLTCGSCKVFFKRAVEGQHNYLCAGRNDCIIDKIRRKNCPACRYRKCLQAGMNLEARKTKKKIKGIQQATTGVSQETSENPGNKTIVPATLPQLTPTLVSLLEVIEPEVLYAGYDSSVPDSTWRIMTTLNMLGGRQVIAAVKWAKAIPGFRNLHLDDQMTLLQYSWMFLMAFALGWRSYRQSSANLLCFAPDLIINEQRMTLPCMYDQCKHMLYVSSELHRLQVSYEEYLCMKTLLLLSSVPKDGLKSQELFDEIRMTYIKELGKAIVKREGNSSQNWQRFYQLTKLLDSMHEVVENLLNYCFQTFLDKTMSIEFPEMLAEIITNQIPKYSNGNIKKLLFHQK
Compound,outcome,AC50
CC(C)COC(=O)c1ccccc1C(=O)OCC(C)C,inactive,
ClC1=C(Cl)C2(Cl)C3C(Cl)C=CC3C1(Cl)C2(Cl)Cl (stereo not given),inactive,
OCCCl,inactive,
COP(=S)(OC)SCN1C(=O)c2ccccc2C1=O,inactive,
CO[C@@H]1[C@H](OC(=O)NC(=O)CCl)CC[C@]2(CO2)[C@H]1[C@@]1(C)O[C@@H]1CC=C(C)C,inactive,
Cn1cc(-c2ccccc2)c(=O)c(-c2cccc(C(F)(F)F)c2)c1,inactive,
O=[N+]([O-])c1ccc(Oc2ccc(Cl)cc2Cl)cc1,inactive,
CCCCOC(=O)c1ccccc1C(=O)OCc1ccccc1,inactive,
c1ccc(NNc2ccccc2)cc1,inactive,
CN(C)c1ccccc1,inactive,
c1ccc(C2CO2)cc1 (stereo not given),inactive,
Nc1ccc(Cl)cc1N,inactive,
CC(C)(O)c1cnn2c(-c3ccc(F)c(-c4c(F)cccc4C#N)c3)cnc2n1,inactive,
CCC[CH2][Sn]([Cl])([CH2]CCC)[CH2]CCC,,1240 nM (active)
Cc1cccc(N)c1N,inactive,
Nc1ccc(N=Nc2ccccc2)cc1,inactive,
CCCSC(=O)N(CCC)CCC,inactive,
Brc1ccc(Oc2ccccc2)cc1,inactive,
O=C(Nc1ccccc1)c1ccccc1I,inactive,
C=CCc1ccc2c(c1)OCO2,inactive,

Compound,outcome,AC50
O=P(OCCCl)(OCCCl)OCCCl,inactive,
CCCCCCCCOC(=O)c1ccc(C(=O)OCCCCCCCC)c(C(=O)OCCCCCCCC)c1,inactive,
[As]#[In],inactive,
O=C(Oc1ccc(Br)cc1)N1CCN2CCC1CC2,inactive,
Oc1ccccc1Cl,inactive,
c1ccc(N=Nc2ccccc2)cc1,inactive,
Nc1ccc(Cc2ccc(N)cc2)cc1,inactive,
c1ccc2c(c1)oc1ccccc12,inactive,
Clc1ccc(C(c2ccc(Cl)cc2)C(Cl)Cl)cc1,inactive,
Nc1ccc([N+](=O)[O-])cc1,inactive,
Clc1ccccc1Cl,inactive,
CCC(C)c1ccc(O)cc1 (stereo not given),inactive,
Clc1ccc(C(c2ccc(Cl)cc2)C(Cl)(Cl)Cl)cc1,inactive,
CCCCCOC(=O)c1ccccc1C(=O)OCCCCC,inactive,
Oc1ccc2ccc3cccc4ccc1c2c34,inactive,
Nc1ccc(Oc2ccc(N)cc2)cc1,inactive,
N#CC(Br)Br,inactive,
Cc1cc(N=Nc2ccccc2C)ccc1N,inactive,
CCCCCCCCCCCCCN1CC(C)OC(C)C1 (stereo not given),inactive,
CCOC(=O)[C@]1(c2ccccc2)Oc2ccccc2[C@@H]1N,inactive,
